Screening data: PubChem BioAssay, National Center for Advancing Translational Sciences (NCATS)
Pf growth 48h = inhibits P. falciparum growth in the first generation, 48 h; P. falciparum luciferase growth in erythrocytes, 48 h; Potency, µM (highest dose often 28.7 µM), for the others: top-dose activity change, negative = inhibition, hits mostly inhibitors; hit rate 5.9% among 310,000; AID 504832
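A one-generation exposure of luciferase-tagged malaria parasites in RPMI 1640/Albumax erythrocyte culture, 37 C and 5% CO2. Inhibition is inferred from decreased luminescence after adding detection reagent.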
Pf growth 96h = P. falciparum growth inhibition at 96 hours. P. falciparum luciferase reporter growth, 96 h. Potency, µM (titrated, usually from 28.7 µM), inactives show top-dose activity change, negative = inhibition, usual class: inhibitors. hit rate 6.9% among 320,000. AID 504834
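Plates of compound plus infected erythrocytes (2% hematocrit, 0.05% parasitemia final) incubate 96 hours, 37 C, 5% CO2. Detection reagent added; reduced luminescence from the parasites' luciferase reporter flags inhibition.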
AMA1 RON2 block = disrupts binding of P. falciparum AMA1 to RON2; hit rate 0.2% among 360,000; Potency, µM (top dose mostly 58.2 µM), for the others: at the highest dose activity change, negative = inhibition, actives largely listed as inhibitors; AID 720542; AlphaScreen AMA1-biotinylated RON2 peptide binding;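 also: 0% = vehicle wells and -100% = peptide control; nearly all actives have a fitted effect of over 45% in size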
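AMA1 (3D7) with his tag at 25 nM final met compounds first, then biotinylated RON2 peptide at 25 nM; detection used donor plus acceptor beads, 10 µg/mL apiece, read by AlphaScreen after 30 min at room temperature.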
HCV inh = HCV inhibition | hit rate 3.4% among 340,000 | Huh7.5.1 HCVcc-Cre infection, luciferase reporter, 44 h | Potency, µM (series often up to 41.8 µM), for the others: at the top dose activity change, negative = inhibition, actives largely listed as inhibitors | AID 651820
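Seed cells (1,000/well) for 4 h; treat with compound and infect with HCVcc-Cre, moi about 0.5. Incubate 44 h, then detect luciferase activity.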
AmpC inh detg = AmpC beta-lactamase inhibition with detergent present | AmpC hydrolysis of nitrocefin, absorbance 480 nm, 0.01% Triton | hit rate 0.041% among 370,000 | Potency, µM (titrated, usually from 114 µM), inactives show at the top dose activity change, negative = inhibition, actives largely listed as inhibitors | AID 485294;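 also: 0% = no-compound wells and -100% = no-enzyme wells; nearly all actives have a fitted effect of over 25% in size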
Target sequence (P00811 whole entry, looked up): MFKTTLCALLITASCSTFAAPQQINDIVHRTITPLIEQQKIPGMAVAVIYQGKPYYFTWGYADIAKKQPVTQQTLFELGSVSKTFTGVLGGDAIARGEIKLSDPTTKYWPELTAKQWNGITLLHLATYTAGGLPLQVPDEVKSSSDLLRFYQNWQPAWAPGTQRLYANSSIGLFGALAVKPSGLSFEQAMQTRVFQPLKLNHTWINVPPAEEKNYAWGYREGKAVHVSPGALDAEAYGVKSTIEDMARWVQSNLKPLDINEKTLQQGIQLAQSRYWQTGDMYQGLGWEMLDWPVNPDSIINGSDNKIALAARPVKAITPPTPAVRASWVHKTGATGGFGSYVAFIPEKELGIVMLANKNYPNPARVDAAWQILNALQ
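20 mM phosphate pH 7.0 + 0.01% (detergent screen) or 0.0001% Triton X-100; 5.3 nM AmpC reagent; cpd preinc 15 min RT; nitrocefin (800 uM stock) to start; A480 q20 s × 4 min; Activity was normalised to no-enzyme and no-compound control wells.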
AmpC no deterg = AmpC beta-lactamase inhibition without detergent. P00811. AmpC nitrocefin hydrolysis, absorbance 480 nm, 0.0001% Triton. Potency, µM (doses to about 57.1 µM), without a hit: at the highest dose activity change, negative = inhibition, usual class: inhibitors. hit rate 0.52% among 330,000;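 also: plate controls were no compound for no effect and no enzyme for full effect; nearly all actives have a fitted effect of over 20% in size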
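AmpC (5.3 nM in the dispensed reagent) in 20 mM phosphate pH 7.0 with 0.01% (detergent screen) or 0.0001% Triton X-100 was preincubated with compounds for 15 min at room temperature. Nitrocefin was then added from an 800 uM solution, and hydrolysis was followed at 480 nm.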
Starred values were filed as active, the others as inactive; ? = inconclusive; nt = no result given; [ ] = remark or other dose. Shown are actives, neighbours in structure and some others; about 11% of the full set was active somewhere. Calls follow the shape of the dose curve; as a rule, active = well fitted curve in the direction sought with a large enough effect; inconclusive = small, poorly fitted or top-dose-only effect, or another doubt; inactive = no such curve, though single readings can be large; an effect the other way counts as inactive or inconclusive. Unless noted, % is scaled to controls: 0 for no effect and ±100 for the full control effect; potency is read from the fitted curve at half-maximal effect.

SMILES	Pf growth 48h	Pf growth 96h	AMA1 RON2 block	HCV inh	AmpC inh detg	AmpC no deterg
COc1ccc(CCNC(=O)c2ccc3c(c2)c(C)c(C)n3Cc2ccc(F)cc2)c(OC)c1OC	nt	nt	nt	nt	-2.1%	nt
COc1cc(NC(=O)Cn2cnc3sc(C)c(S(=O)(=O)N4CCC(C)CC4)c3c2=O)cc(OC)c1OC	nt	nt	nt	nt	2.4%	nt
CC(=O)N1CCN(c2ccnc3cc(Cl)ccc23)CC1	?	11.7µM*	-10.5%	20.9%	-9.2%	-8.6%
COc1cccc(CNC(=O)C2CCN(S(=O)(=O)c3c(C)noc3/C=C/c3cccs3)CC2)c1	nt	nt	nt	nt	-1.2%	nt
Cc1cc(C)nc(SCCn2c(N(C)Cc3ccccc3)nc3c2c(=O)n(C)c(=O)n3C)n1	7.38µM*	?	8.2%	-17.0%	0.9%	-4.9%
CCOC(=O)N1CCC(NC(=O)c2ccc3c(c2)sc2nc(-c4cccc(OC)c4)cn23)CC1	7.38µM*	9.9%	nt	?	-1.8%	139.5%
O=C(NCCN1C(=O)S/C(=C\c2ccc(Cl)c(Cl)c2)C1=O)c1cnccn1	15.6%	-7.3%	21.5%	-1.3%	-3.7%	-18.0%
Cc1ccc(-n2ncc3c(Nc4ccc5c(c4)OCCO5)ncnc32)cc1C	nt	nt	nt	nt	6.5%	nt
O=C1C(=O)N(C2CCN(C(=O)c3ccccc3F)CC2)CCN1Cc1ccc(F)cc1	nt	nt	nt	nt	1.2%	nt
CC1(C)Oc2ccc3ccc(=O)oc3c2/C(=C/NNC(N)=S)C1=O	0.828µM*	23.7%	81.9%	2.7%	4.3%	-40.2%
Cn1cccc1/C=N/N1CCN(Cc2ccccc2Cl)CC1	3.0%	20.1%	?	0.316µM*	4.0%	30.9%
Cc1ccc(OCCNC(=O)c2cc(C(=O)NCCOc3ccc(C)cc3)cc([N+](=O)[O-])c2)cc1	11.7µM*	1.17µM*	-20.1%	?	-6.3%	-27.2%
COc1cccc(C2CC(=O)Nc3c2c(=O)n(C)c2nc4ccccc4n32)c1OC (stereo not drawn)	nt	nt	nt	nt	4.1%	nt
O=C(Nc1ccccc1)Nc1ccncc1	?	?	6.8%	-2.9%	3.5%	-6.5%
CCN(C(=O)C1CCN(S(=O)(=O)c2cc(Br)cc3c2N(C(C)=O)CC3)CC1)c1cccc(C)c1	nt	nt	nt	nt	17.3%	nt
C=CCOc1ccc(CN(C)CC(O)COc2ccc(CCC(C)=O)cc2)cc1 (stereo not drawn)	?	?	-11.7%	?	-11.8%	40.9%
CCOC(=O)Cc1csc(NC(=O)CN2CCOCC2)n1	?	9.28µM*	44.0%	-4.4%	10.5%	0.6%
Cn1c(CCNC(=O)c2cccs2)nnc1SCC(=O)Nc1nc(-c2ccccc2)cs1	7.38µM*	14.4%	-6.8%	7.1%	-9.4%	7.5%
COc1ccc(-c2c(C)nn3c(N)c(-c4ccccc4)cnc23)cc1OC	?	-12.4%	96.3%	12.6µM*	-7.4%	38.0%
Cc1ccc(C(=O)OC/C(O)=C(\C#N)c2nc3ccccc3[nH]2)cc1S(=O)(=O)N1CCOCC1	8.4%	?	47.0%	-2.2%	-8.7%	47.1%
Cc1ccc(-c2nc(NC(=O)c3ccc(S(=O)(=O)N(CCC#N)CCC#N)cc3)sc2-c2ccccc2)cc1	-25.1%	11.7µM*	-6.1%	11.3%	-5.5%	-29.4%
CCN1CCN(Cc2ccc(NC(=O)c3cc(NC(=O)c4ccno4)cc(OC)c3)cc2C(F)(F)F)CC1	?	0.828µM*	-5.8%	?	-2.7%	70.4%
COc1ccc(Cl)cc1Nc1nc(-c2sc(NC(=O)C(C)(C)C)nc2C)cs1	10.4µM*	1.65µM*	-6.8%	?	-3.3%	-23.0%
CC[C@]12c3[nH]c4cc(CCC(=O)N(C)C)ccc4c3CCN1C(=O)[C@@H](CC(=O)NCCc1ccccn1)C[C@@H]2C(=O)N1CCN(C(=O)c2ccco2)CC1	nt	nt	103.5%	-18.1%[8.37 µM]	nt	131.0%
Cc1nc(Sc2nnnn2-c2ccccc2)c(C#N)c(C)c1C	nt	?	-5.6%	-6.1%	?	-11.3%
SMILES	Pf growth 48h	Pf growth 96h	AMA1 RON2 block	HCV inh	AmpC inh detg	AmpC no deterg
CCC(=O)N1CCc2cc(Br)cc(S(=O)(=O)CCC(=O)NCc3ccc(F)cc3)c21	nt	nt	nt	nt	5.7%	nt
Cc1cccc2sc(NNC(=O)c3ccc(S(=O)(=O)N4CCCC(C)C4)cc3)nc12 (stereo not drawn)	31.2%	38.7%	51.9%	2.82µM*	?	-26.8%
CCCn1c2c(c(O)c(C(=O)Nc3ccc(OC)cc3)c1=O)CCCC2	?	?	0.2%	11.2µM*	-12.6%	-9.3%
NC(=O)C1CCN(CC(=O)c2c[nH]c3ccc(F)cc23)CC1	-29.7%	47.0%	-12.8%	13.2%	9.5%	0.141µM*
Cc1cccc(N2CCN(Cc3nc(-c4ccc(F)cc4F)oc3C)CC2)n1	0.0%	10.4µM*	-7.2%	?	6.7%	135.1%
CCC(C)C1C(C#N)=C(N)OC2=C1C(=O)CC(C)(C)C2 (stereo not drawn)	?	?	22.8%	-4.0%	?	-18.4%
CCCC(=O)Nc1c2c(nn1-c1ccc(C)cc1C)CSC2	-14.6%	33.8%	-0.3%	-1.7%	6.3%	-28.5%
COc1ccc(-c2oc3ccc(-c4ccc5c(c4)OCO5)cc3c2C#CC2(O)CCCCC2)cc1	nt	nt	7.4%	?	nt	nt
Cc1cccc(Cn2cnc3c(oc4ccccc43)c2=O)c1	nt	nt	nt	nt	2.0%	nt
O=C(NCCc1ccc(F)cc1)c1ccc(Cl)c(S(=O)(=O)N2CCOCC2)c1	9.28µM*	11.7µM*	-8.0%	?	4.1%	-22.2%
Cc1cc(C)c(Cn2c(=O)n(CCC(=O)NCc3ccc4c(c3)OCO4)c(=O)c3ccccc32)c(C)c1	nt	nt	nt	nt	18.4%	nt
O=C(CN1CCC(n2nnc3cc(F)ccc32)CC1)N1CCc2ccccc2C1	8.28µM*	4.8%	-2.8%	?	-7.1%	30.9%
CCc1c(C)nc2nncn2c1NCc1ccccc1	nt	nt	nt	nt	1.9%	nt
CCOc1ccccc1NC(=O)CSc1nnc2c(CC)c(C)nc(N)n12	-2.5%	nt	2.0%	15.0%	-10.5%	-6.9%
COc1ccccc1CNC(=O)c1cnc2sccn2c1=O	1.5%	-12.0%	-3.0%	10µM*	?	2.4%
C[N+](C)(C)CC(=O)N/N=C/c1c2ccccc2cc2ccccc12	9.28µM*	6.57µM*	26.9%	?	1.0%	20.6%
O=C1N(Cc2cccc(Cl)c2)C[C@@H]2C[C@@H](c3cccc4ncccc34)N3CCC[C@@]123	1.65µM*	20.6%	3.4%	11.2µM*	0.1%	142.5%
Cc1cc(N/N=C/c2ccc(N(C)C)cc2)nc(NCc2ccccc2)n1	?	?	?	?	5.3%	-22.0%
